High-throughput results from PubChem BioAssay.
PINK1 expr mod – A Quantitative High throughput Screen to Identify Chemical Modulators of PINK1 Expression | Potency, µM (top dose mostly 76.6 µM), for inactives: at the highest dose activation (PINK1 increase), most hits filed as activators | PINK1 immunofluorescence, high-content cytometry, 24 h | actives 0.2% (n = 410,000); active means well fitted activation curve with a large enough effect; inconclusive means small, poorly fitted or top-dose-only effect; cell line not stated here; further: potency means the concentration at half of the fitted maximal effect; % of control where 0% means no effect; nearly all actives have a fitted effect of over 65% in size
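Readout is PINK1 immunofluorescence, quantified alongside mitochondrial, cell and nuclear markers by laser-scanning microplate cytometry. Cells from a stable line were exposed to compound titrations (5 concentrations) for 24 hours, with CCCP controls.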
MCF10A rereplic – A quantitative high throughput screen for small molecules that induce DNA re-replication in MCF 10a normal breast cells; MCF 10A DNA re-replication, Hoechst nuclear intensity, 48 h; AID 624296, 2012; actives 2.9% (n = 350,000); Potency, µM (top dose mostly 46.1 µM), inactives show at the highest dose activity, positive = re-replication, usual class: activators; further: potency means the concentration at half of the fitted maximal effect; % of control where 0% means no effect; nearly all actives have a fitted effect of over 50% in size
ATXN2 expr inh – Primary qHTS for Inhibitors of ATXN expression | actives 0.72% (n = 360,000) | HEK-293 ATXN2-luciferase reporter, luminescence, 24 h | Potency, µM (titrated, usually from 57 µM), for the others: top-dose activity change, negative = inhibition, hits mostly inhibitors; further: potency means the concentration at half of the fitted maximal effect; on the % scale 0 is the no-effect control and ±100 the full control effect; nearly all actives have a fitted effect of over 55% in size
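ATXN2-luciferase reporter cells (luciferase flanked by upstream and downstream ATXN2 gene portions) were treated 24 h at 37 °C with compounds at up to 57 uM. SteadyGlo luminescence gave expression; GF-AFC fluorescence gave viability.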
IL-1B inflam inh – qHTS for Inhibitors of Inflammasome Signaling: IL-1-beta AlphaLISA Primary Screen | actives 4.7% (n = 360,000) | THP-1 LPS/ATP IL-1B secretion, AlphaLISA, 16 h; stronger effect = lower value | AID 743279, 2014 | activity change, % at 57.5 µM; in the data active means activity change below about -50%; inconclusive means mostly about -30% to -49%; further: on the % scale 0 is the no-effect control and ±100 the full control effect
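Secreted IL-1B measured by AlphaLISA bead assay after 16 h compound exposure of THP-1 cells; compounds (final up to 57.5 uM) added 1 h before LPS (250 ng/mL) and ATP (1.25 mM) stimulation; lower signal means less secretion.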
S2 tox – Viability Counterscreen for Primary qHTS for Inhibitors of ATXN expression. S2 cells (HEK-293 line with an ATXN2-luciferase reporter) viability, CellTiter-Fluor protease fluorescence, 24 h. Potency, µM (doses to about 56.7 µM), actives largely listed as cytotoxic. actives 0.49% (n = 400,000); further: potency means the concentration at half of the fitted maximal effect; nearly all actives have a fitted effect of over 40% in size
SW480 rerep – A quantitative high throughput screen for small molecules that induce DNA re-replication in SW480 colon adenocarcinoma cells. SW480 DNA re-replication, Hoechst DNA content imaging, 48 h. Potency, µM (top dose mostly 46.1 µM), for inactives: top-dose re-replication activation, hits mostly activators. actives 1.8% (n = 340,000); further: potency means the concentration at half of the fitted maximal effect; % of control where 0% means no effect; nearly all actives have a fitted effect of over 55% in size
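First, 250 cells per well were seeded. Next, compound or vehicle (23 nL) was pinned in, plates sat 48 hr at 37 C. Finally Hoechst was added for 40 min before fluorescence scanning.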
* hit, by the source's call; i = inactive; ? = inconclusive; . = no result shown; [ ] = remark or other dose. An excerpt weighted towards active compounds, which were near 7.1% of everything screened. Unless noted, the call rests on the fitted dose curve; in most records, active means well fitted curve in the direction sought with a large enough effect; inconclusive means small, poorly fitted or top-dose-only effect, or another doubt; inactive means no such curve, though single readings can be large; an effect the other way counts as inactive or inconclusive.

SMILES | PINK1 expr mod | MCF10A rereplic | ATXN2 expr inh | IL-1B inflam inh | S2 tox | SW480 rerep
Cc1cc(-c2ccccc2)n[nH]1 | 6% | 0.65µM* | -21% | 4 | i | -18%
O=S(=O)(c1cccc2cnccc12)N1CCNCC1 | 0% | ? | -14% | -51* | i | -7%
Cc1nc(COC(=O)c2cc(O)c3ccccc3c2O)cs1 | 2% | ? | ? | 0 | ? | 7.3µM*
O=C(CSC1=Nc2ccccc2N=C(c2ccc(F)cc2)C1)Nc1cc(F)ccc1F | 8% | . | 6% | . | i | .
COc1ccc(/C=C/c2c([N+](=O)[O-])c(=O)n(C)c(=O)n2C)cc1O | 2% | 4% | 6% | -83* | i | ?
CC(CCc1ccccc1)NC(=O)C1CCN(S(=O)(=O)N2CCCCC2)CC1 (configuration not stated) | 0%[38.3 µM] | -1% | 1% | -56* | i | 3%
COc1ccc(OCC(=O)N(C)Cc2ccccc2)cc1 | -1% | 2% | 5% | -14 | i | -1%
C=CCNC(=O)CC1C(=O)NCCN1Cc1ccc(-c2ccccc2)cc1 (configuration not stated) | 1% | -2% | . | -4 | i | -4%
CCOC(=O)/C(=C/C=C1\Sc2cc(C)c(C)cc2N1CC)C(C)=O | ? | 21% | -4%[11.3 µM] | -92* | i | -9%
CC(=O)Nc1ccc(/C=C/c2nc3ccccc3s2)cc1 | 1% | . | . | . | . | .
COC1CCC(C(=O)c2ccc3nc4c(cc3c2)CCCO4)CC1 (configuration not stated) | . | . | 31µM* | . | . | .
COC(=O)[C@@]1(Cc2ccc(OC)cc2)[C@H]2c3cc(C(=O)N4CCCC4)n(CCc4ccc(OC)c(Br)c4)c3C[C@H]2CN1C(=O)c1ccccc1 | 2% | . | 0% | 0 | i | .
CN(CCO)C(=O)c1cn(C2CCN(Cc3ccc4ccccc4c3)CC2)nn1 | 0% | . | . | . | i | .
COc1ccc(N)cc1-n1c(C)ccc1C | 13% | 4% | ? | ? | i | 0.52µM*
COc1ccc(CN2CSC(=S)N(Cc3ccccc3)C2)cc1 | 0% | ? | . | -3 | 7.1µM* | ?
Oc1c(Br)cc(/C=N/Nc2ccc(Cl)nn2)cc1Br | 0% | 5% | 11% | 13 | . | -1%
COc1cccc(N=CC=C2OC(C)(C)C(C)(C)O2)c1 | 4% | -8% | 20% | -2 | i | -16%
CSC[C@H]1CN(c2ccccc2)C(=O)[C@@H]1CC(=O)Nc1ccccc1 | -1% | . | 1% | -4 | i | .
Cc1ccc(-n2c(=O)c3ccc(C(=O)NCc4ccccc4Cl)cc3n(CC(=O)Nc3cccc(F)c3)c2=O)cc1 | 25% | . | 7% | . | i | .
CCOC(=O)/C(=C/C=C1\Sc2ccccc2N1CC)C(C)=O | 2% | 17% | -3% | -69* | i | 11%
O=C(NC(c1ccccc1)c1ccsc1)C1CCN(CCOc2ccc(Cl)cc2Cl)CC1 (configuration not stated) | 1% | . | ? | -68* | . | .
O=C(CSc1ccc([N+](=O)[O-])cc1)Nc1cccc(S(=O)(=O)N2CCOCC2)c1 | 2% | 5% | -2% | -68* | ? | -4%
COc1cccc(N(C(=O)c2cnccn2)C(C(=O)NC2CCCCC2)c2ccc(Cl)cc2)c1 (configuration not stated) | 1% | 2% | 2% | -10 | i | 0%
O=C(N/N=C/c1ccc([N+](=O)[O-])o1)c1cn(-c2ccccc2)nc1-c1ccc(Cl)cc1 | 12% | ? | . | 5 | i | ?
Cc1nc(SCC(=O)N2c3ccccc3NC(=O)CC2C)c2c(C)c(C)sc2n1 (configuration not stated) | 1% | ? | -2% | -18 | i | -20%
